Laboratory results: PubChem BioAssay AID1851 (National Center for Advancing Translational Sciences (NCATS), 2009)
In all, about 16,000 compounds went through this assay and about 5,700 (36%) were called active. About 24% were inconclusive and are not listed. This is one part of the list. Unmarked numbers belong to inactive results. Calls come from the whole dose curve; as a rule, active = well fitted curve in the direction sought with a large enough effect; inconclusive = small, poorly fitted or top-dose-only effect, or effect the other way; inactive = no such curve, though single readings can be large or run the other way.
% is set by controls: 0 for no effect and ±100 for the full control effect.

What follows are molecules tested against Cytochrome P450 1A2 (Homo sapiens) (UniProt P05177) (assay: Cytochrome panel assay with activity outcomes). Conditions: recombinant CYP, pro-luciferin dealkylation, luminescence, p450-cyp1a2; series mostly up to 57.1 µM.
Chain of Cytochrome P450 1A2 (Homo sapiens) (P05177 whole entry, looked up): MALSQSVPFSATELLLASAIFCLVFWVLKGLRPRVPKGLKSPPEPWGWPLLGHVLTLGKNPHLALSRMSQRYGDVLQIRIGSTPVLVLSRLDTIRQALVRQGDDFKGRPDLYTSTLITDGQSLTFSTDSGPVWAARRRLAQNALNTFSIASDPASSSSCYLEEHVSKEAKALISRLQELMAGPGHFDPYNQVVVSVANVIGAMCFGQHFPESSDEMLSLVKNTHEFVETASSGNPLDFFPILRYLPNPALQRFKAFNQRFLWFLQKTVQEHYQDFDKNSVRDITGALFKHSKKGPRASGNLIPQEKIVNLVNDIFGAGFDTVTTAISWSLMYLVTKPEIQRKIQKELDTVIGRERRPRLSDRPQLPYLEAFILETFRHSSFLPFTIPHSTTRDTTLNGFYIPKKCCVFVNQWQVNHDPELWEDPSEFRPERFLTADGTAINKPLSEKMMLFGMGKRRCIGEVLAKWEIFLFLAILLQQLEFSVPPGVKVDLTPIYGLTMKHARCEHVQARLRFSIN
For `COCC(=O)N1CCC2(CC1)CCN(C(c1ccccc1)c1ccccc1)CC2`, the AC50 was “inactive”. With `CN1C(=O)/C(=N\OC(=O)c2cccc3ccccc23)c2ccccc21` the AC50 was 7.08 µM (active). For `C=C[C@H](N)CCC(=O)O`, the AC50 was “inactive”. With `O=C(O)c1nnsc1COCc1ccccc1` the activity, negative = inhibition was -12.2% [at 11.4 µM]. `OC[C@@H]1O[C@@H](N2CCN([C@@H]3O[C@@H](CO)[C@@H](O)[C@H](O)[C@H]3O)CC2)[C@@H](O)[C@H](O)[C@H]1O` gave an activity, negative = inhibition of -9.68% [at 2.29 µM]. For `CCCC(=O)N=C1SC2CS(=O)(=O)CC2N1c1ccc(CC)cc1` (centres undefined), the AC50 was “inactive”. `CC(=O)NC1=NC(=O)C(C)S1` (centres undefined) was tested, and the AC50 was “inactive”. Work on `OC[C@@H]1O[C@@H](O)[C@H](N=Cc2ccc3c(c2)OCO3)[C@@H](O)[C@@H]1O` yielded an activity, negative = inhibition of -24.4% [at 2.29 µM]. In the case of `COC(=O)C(Cc1ccc(OC(=O)c2ccc(C(F)(F)F)cc2)cc1)N1Cc2ccccc2C1=O` (centres undefined), the AC50 is reported as “inactive”. With `O=c1cc(N2CCC(Cc3ccccc3)CC2)[nH]c(=O)n1C1CCCCC1` the AC50 was “inactive”. With `CCOc1cc(C#N)c(NC(=O)c2cccnc2)cc1OCC` the AC50 was 20 µM (active). For `O=c1[nH]c(=S)[nH]nc1Cc1ccccc1`, the AC50 was “inactive”. In the case of `COC(=O)CCCC(=O)O`, the activity, negative = inhibition is reported as -7.34% [at 2.29 µM]. `CC(C)(C)c1ccc(S(=O)(=O)/C=C\C#N)cc1` was tested, and the AC50 was 1.58 µM (active). `COc1ccc(-c2nc3cnc(N4CCNCC4)nc3n(Cc3ccc(F)cc3)c2=O)cc1` was tested, and the AC50 was “inactive”. `C/C(=N/NC(=O)Cc1cccn1C)c1ccccc1` was tested, and the AC50 was 20 µM (active). With `Cc1c(Cl)c([N+](=O)[O-])nn1Cc1ccc(C(=O)N/N=C\c2cccc(Br)c2)o1` the AC50 was 3.16 µM (active). In the case of `Cc1ccc(NC(=O)c2cc(NC(=O)CCCC(=O)O)ccc2Cl)cc1Cl`, the AC50 is reported as “inactive”. In the case of `CC1CCN(CC(=O)Nc2cccc([N+](=O)[O-])c2)CC1`, the AC50 is reported as “inactive”. With `COc1ccc2[nH]cc(CCNc3ncnc4ccc(-c5ccc6c(c5)OCO6)cc34)c2c1` the AC50 was 0.631 µM (active). `CC(NC(=O)c1cccc(F)c1)C(c1cccs1)N1CCN(C)CC1` (centres undefined) was tested, and the AC50 was “inactive”. With `COc1ccc(/C=N/NC(=O)c2ccn[nH]2)cc1COc1ccc(F)cc1` the AC50 was 8.91 µM (active). With `O=C1CC(=O)N(CCc2ccc(F)cc2)C(=O)N1` the AC50 was “inactive”. For `CNc1ncnc2ccc(-c3ccccc3OC)cc12`, the AC50 was 2.51 µM (active). `c1ccc2sc(NC3=NCN(C4CCCCCC4)CN3)nc2c1` was tested, and the AC50 was “inactive”. `COc1ccc(-n2c(=O)[nH]cc(C(=O)Nc3ccc4c(c3)OCCO4)c2=O)cc1` was tested, and the AC50 was “inactive”. For `CC(C)c1ccccc1S(=O)c1ccccc1C(C)(C)O` (centres undefined), the activity, negative = inhibition was -10.7% [at 2.29 µM]. For `COc1ccccc1-c1ccc2ncnc(Nc3ccccc3)c2c1`, the AC50 was 2.51 µM (active). `CC(C)C12CC[C@@]3(CC[C@H]4[C@@](C)(CCC[C@]4(C)C(=O)O)[C@@H]3C1)[C@@H](CN)C2` gave an activity, negative = inhibition of -4.02% [at 11.4 µM]. For `Cc1ccc(NC(=O)c2sccc2SCc2cccc(C(F)(F)F)c2)cc1`, the AC50 was 2.82 µM (active). `COc1cccc(Nc2ncc3nc(C)c(=O)n(CCC#N)c3n2)c1` was tested, and the AC50 was 1.26 µM (active). With `Cc1ccc(NC(=S)Nc2nc(CC(=O)Nc3ccccc3)cs2)cc1` the AC50 was 2.24 µM (active). `CN(C)[C@H]1C(=O)C(C(=O)NCN2CCCC2)=C(O)[C@]2(O)C(=O)C3=C(O)c4c(O)cccc4[C@](C)(O)[C@H]3C[C@H]12` gave an activity, negative = inhibition of -17.5% [at 11.4 µM]. In the case of `CCN1C(=O)C(O)(C2COC(C)(C)CC2=O)c2ccccc21` (centres undefined), the AC50 is reported as “inactive”. `CC(C)CNC(=O)c1ccc(COc2ccc(Cl)cc2Cl)o1` was tested, and the AC50 was 14.1 µM (active). `Oc1c([C@H](Nc2ccccn2)c2ccccc2)ccc2cccnc12` gave an activity, negative = inhibition of -21.9% [at 2.29 µM]. With `C=CCN1C(=NC(=O)CC)SC2CS(=O)(=O)CC21` (centres undefined) the AC50 was “inactive”. In the case of `CN(Cc1cnc2nc(N)nc(N)c2n1)c1ccc(C(=O)N[C@@H](CCC(=O)O)C(=O)O)cc1`, the AC50 is reported as “inactive”. For `O=C(O)CSc1cc(-c2ccccc2)nc2ccccc12`, the activity, negative = inhibition was -4.67% [at 2.29 µM]. In the case of `CCOC(=O)c1cnn(-c2nc(-c3cccc(F)c3)cs2)c1C(F)(F)F`, the AC50 is reported as 2.24 µM (active). In the case of `Cc1nc2cncnc2n(Cc2ccc(F)cc2)c1=O`, the AC50 is reported as 10 µM (active). `CCN1CCC[C@H]1CNC(=O)c1c(OC)ccc(Br)c1OC` was tested, and the AC50 was “inactive”. In the case of `Cc1c(Cl)cccc1NC(=O)CN1CCC(C(O)(c2ccccc2)c2ccccc2)CC1`, the AC50 is reported as “inactive”. `CCOC(=O)CC1C(=O)NCCN1S(=O)(=O)c1ccc(Cl)c(Cl)c1` (centres undefined) was tested, and the AC50 was “inactive”. For `O=C(Nc1ccc(OC(F)(F)F)cc1)c1n[nH]c(Cn2cncn2)n1`, the AC50 was 0.158 µM (active). `CC(=O)[C@H]1CC[C@@H]2[C@H]3CC=C4C[C@@H](O)CC[C@]4(C)[C@H]3CC[C@]12C` was tested, and the AC50 was “inactive”. `Cc1cc(C2C(C#N)=C(N)OC3=C2C(=O)CC(C)(C)C3)c(C)s1` (centres undefined) was tested, and the AC50 was “inactive”. In the case of `Cc1scc2c1N(C(=O)CN1CCN(C)CC1)c1ccccc1NC2=O`, the AC50 is reported as “inactive”. Molecule `CCOC(=O)C1=C[C@@]2(CC)CCCN3CCc4c(n1c1ccccc41)[C@H]32` has an activity, negative = inhibition of -14.8% [at 25.6 µM]. `CCn1c2ccccc2c2cnc(N=CN(C)C)c(C#N)c21` was tested, and the AC50 was 1.41 µM (active). For `C=C/C(C)=C/[C@]1(C)SC(=O)C(C)=C1O`, the AC50 was “inactive”. `N=C(N)SCc1nc2ccccc2c(=O)n1-c1ccccc1Cl` was tested, and the AC50 was 1.26 µM (active). With `c1ccc(CNc2cc(-c3ccoc3)ncn2)cc1` the AC50 was 25.1 µM (active). For `Cc1cc(NC(=O)CN2C(=O)NC(C)(c3ccc(OC(F)F)cc3)C2=O)no1` (centres undefined), the AC50 was “inactive”. In the case of `O=C(O)c1nn(-c2ccccc2)ccc1=O`, the AC50 is reported as “inactive”. `CCCCN1CCC(n2c(=O)[nH]c3ccccc32)CC1` was tested, and the AC50 was “inactive”. For `COCCCNC(=O)CN(c1ccc(OC)cc1)S(=O)(=O)c1ccc(NC(C)=O)cc1`, the AC50 was “inactive”. With `CCn1c(Cc2ccccc2)nnc1SCC(=O)NC(C)(C)C` the AC50 was “inactive”. `CC1(C)OC(=O)N(Cc2ccco2)C1(C)O` (centres undefined) was tested, and the AC50 was “inactive”. With `CN(Cc1ccco1)c1ncnc2ccc(-c3cccc(C#N)c3)cc12` the AC50 was 0.501 µM (active). With `Cc1ccc(C(=O)NNC(=O)CSc2nnc(-c3ccncc3)n2-c2ccc(C)cc2)cc1` the AC50 was “inactive”. With `CC(=O)Nc1ccc(NCN2C(=O)C3C4CCC(C4)C3C2=O)cc1` (centres undefined) the AC50 was “inactive”. In the case of `OC(COCC1COc2ccccc2O1)CN1CCc2ccccc2C1` (centres undefined), the AC50 is reported as 5.01 µM (active). `CCCCNC(=O)C1CCN(Cc2ccccn2)CC1` was tested, and the AC50 was “inactive”. With `COc1ccc(CNc2ccnc(-c3cccc(C#N)c3)n2)c(OC)c1` the AC50 was 2.51 µM (active). With `COc1ncc2nc(-c3cc(F)cc(F)c3)c(=O)n(C[C@H]3CCCO3)c2n1` the AC50 was 3.16 µM (active). For `CC(=O)Nc1ccc(S(=O)(=O)N2CCN(c3nc(NC4CCCC4)c4ccccc4n3)CC2)cc1`, the AC50 was “inactive”. `COc1ccc(CN(CCN(C)C)c2ccccn2)cc1` was tested, and the AC50 was “inactive”. `Cc1cnc(CNc2ncncc2-c2ccc3c(c2)OCO3)cn1` was tested, and the AC50 was 2 µM (active). `O=C(c1cccc(F)c1)N1CCC[C@@]2(CCN(c3ccccc3)C2)C1` was tested, and the AC50 was “inactive”. With `COC(=O)[C@@]1(Cc2ccc(OC)cc2)[C@H]2c3cc(C(=O)N4CCCC4)n(CCc4c[nH]c5ccc(O)cc45)c3C[C@H]2CN1C(=O)c1ccccc1` the AC50 was “inactive”. `ON(CCc1ccncc1)Cc1ccccc1` was tested, and the AC50 was 1 µM (active). `Cn1cnnc1SCC(=O)n1c2ccccc2c2ccccc21` was tested, and the AC50 was 0.0501 µM (active). With `COc1ccccc1CNc1ncncc1-c1ccccc1Cl` the AC50 was 10 µM (active). With `c1cn(-c2ccnc(-c3ccc4c(c3)OCO4)n2)cn1` the AC50 was 0.0251 µM (active). In the case of `Cc1ccnc(NS(=O)(=O)c2ccc(NC(=O)C3CCCNC3=O)cc2)n1` (centres undefined), the AC50 is reported as “inactive”. In the case of `Cc1ccc(SCCNC(=S)Nc2ccc(C)c(C)c2)cc1`, the AC50 is reported as 11.2 µM (active). `NC(N)=Nc1nc2ccc([N+](=O)[O-])cc2[nH]1` was tested, and the AC50 was 3.16 µM (active). For `CC(=O)N1N=C(c2cccc([N+](=O)[O-])c2)OC1c1ccccc1Cl` (centres undefined), the AC50 was 14.1 µM (active). `CC[C@@]1([N+](=O)[O-])C[C@H]2C=C[C@@H]1C2` was tested, and the activity, negative = inhibition was -12.9% [at 2.29 µM]. With `Cc1ccc(S(=O)(=O)N2CCCC(C(=O)NCCCN3CCCCC3C)C2)cc1` (centres undefined) the AC50 was “inactive”. With `CN(Cc1ccco1)c1ncncc1-c1cccc(NS(C)(=O)=O)c1` the AC50 was 15.8 µM (active). For `CC(NC(=O)CCSc1nc(-c2ccco2)cc(C(F)(F)F)n1)c1ccccc1` (centres undefined), the AC50 was 12.6 µM (active). With `COCCNc1nc(SCc2ccccc2)nc2sc3c(c12)CCC3` the AC50 was 1 µM (active). `COc1ccc(NC(=O)CCNS(=O)(=O)c2ccc3c(c2)CCC(=O)N3)cc1` was tested, and the AC50 was “inactive”. With `COc1ccc2oc(=O)c(NC(=O)C3CCCCC3)cc2c1` the AC50 was 2.51 µM (active). In the case of `CC(C)(C)C(=O)Nc1cccc(-c2nc3ccccc3c(=O)o2)c1`, the AC50 is reported as 11.2 µM (active). With `CC(C)(C)NC[C@H](O)COc1cccc2[nH]c(=O)[nH]c12` the AC50 was “inactive”. For `CN(C)CCNc1ccccn1`, the activity, negative = inhibition was -5.87% [at 11.4 µM]. `CC(Sc1nnc(C(C)N(C)C)n1-c1ccc(Cl)cc1)C(=O)Nc1ccc2c(c1)OCO2` (centres undefined) was tested, and the AC50 was 17.8 µM (active). For `CCOc1ccc(NC(=S)N(Cc2ccc(Cl)cc2)Cc2ccco2)cc1`, the AC50 was 3.55 µM (active). In the case of `C=CC1=C(C(=O)O)N2C(=O)[C@@H](NC(=O)/C(=N\OCC(=O)O)c3csc(N)n3)[C@@H]2SC1`, the AC50 is reported as “inactive”. `Cc1cc(C)n(C(=O)c2cc3c(s2)CCCC3)n1` was tested, and the AC50 was 0.282 µM (active). `CCn1c(SCc2ccc(Cl)cc2Cl)nc2nc3c(cc2c1=O)CCCC3` was tested, and the AC50 was 3.55 µM (active).
